Screen size: about 5,500 compounds; about 2,000 (36%) were called active. Another 18% or so got no clear call; they are omitted. Cut-off read from the data, not from the text of the source: active = normalized growth mostly below about 0.91 (no sharp cut-off); inconclusive = no clear call, values can overlap the other calls; inactive = mostly above about 0.92. The list shows a part of the results.
Assay: chemical genetic growth profiling, strain panel (AID 1159580);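 note: tested at 20 µM; growth read once vehicle control cultures reached saturation at 30 °C; 1 = growth at the plate median or of vehicle wells; lower values mean less growth of the strain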
Settings: S. cerevisiae deletion strains, growth OD
[1] = locus YHR030C, strain SLT2, hits give low values
[2] = locus YHR079C, strain IRE1, hits give low values
[3] = locus YJL095W, strain BCK1, hits give low values
[4] = locus YJR066W, strain TOR1, hits give low values
[5] = locus YLR113W, strain HOG1, hits give low values
[6] = locus YNL183C, strain NPR1, hits give low values
[7] = locus YOR231W, strain MKK1, hits give low values
[8] = locus YPL256C, strain CLN2, hits give low values

Measured: normalized growth

OC[C@@H](O)[C@@H](O)[C@H](O)[C@@H](O)CO
inactive: [1] 0.986 | [2] 0.96 | [3] 0.992 | [4] 0.946 | [5] 0.989 | [6] 0.947 | [7] 0.989 | [8] 1.01

CCCc1cc(C(N)=S)ccn1
inactive: locus YAL021C, strain ccr4, hits give low values 0.966 | locus YAL026C, strain drs2, hits give low values 0.982 | locus YAL030W, strain snc1, hits give low values 0.985 | locus YBL061C, strain skt5, hits give low values 0.975 | locus YBR009C, strain hhf1, hits give low values 0.939 | locus YBR023C, strain chs3, hits give low values 0.963 | locus YBR171W, strain sec66, hits give low values 0.955 | locus YBR231C, strain swc5, hits give low values 0.981 | locus YBR279W, strain paf1, hits give low values 0.97 | locus YCL011C, strain gbp2, hits give low values 0.974 | locus YCL016C, strain dcc1, hits give low values 0.985 | locus YCL069W, strain vba3, hits give low values 0.963 | locus YCR088W, strain abp1, hits give low values 0.966 | locus YDL005C, strain med2, hits give low values 0.959 | locus YDL040C, strain nat1, hits give low values 0.964 | locus YDR001C, strain nth1, hits give low values 0.971 | locus YDR069C, strain doa4, hits give low values 0.95 | locus YDR137W, strain rgp1, hits give low values 0.976 | locus YDR159W, strain sac3, hits give low values 0.89 | locus YDR195W, strain ref2 0.976 | locus YDR297W, strain sur2, hits give low values 0.975 | locus YDR334W, strain swr1, hits give low values 0.929 | locus YDR335W, strain msn5, hits give low values 0.961 | locus YDR392W, strain spt3, hits give low values 0.886 | locus YEL003W, strain gim4, hits give low values 0.972 | locus YEL037C, strain rad23, hits give low values 0.964 | locus YEL061C, strain CIN8 (second series), hits give low values 0.96 | locus YER015W, strain faa2, hits give low values 0.978 | locus YER016W, strain bim1, hits give low values 0.988 | locus YER111C, strain swi4, hits give low values 0.988 | locus YER155C, strain BEM2 (second series), hits give low values 0.958 | locus YFR010W, strain ubp6, hits give low values 0.948 | locus YGL167C, strain pmr1, hits give low values 0.939 | locus YGL173C, strain kem1, hits give low values 0.966 | locus YGL227W, strain vid30, hits give low values 0.974 | locus YGL240W, strain doc1, hits give low values 0.953 | locus YGL253W, strain hxk2, hits give low values 0.952 | locus YHR013C, strain ard1, hits give low values 0.954 | locus YHR027C, strain rpn1, hits give low values 0.967 | [1] 1.01 | [2] 1.02 | locus YHR142W, strain chs7, hits give low values 0.981 | locus YJL092W, strain hpr5, hits give low values 0.971 | locus YJL095W, strain BCK1 (second series), hits give low values 0.978 | [3] 1.02 | locus YJL115W, strain asf1, hits give low values 0.948 | locus YJL129C, strain trk1, hits give low values 0.981 | locus YJL154C, strain vps35, hits give low values 0.96 | locus YJL164C, strain tpk1, hits give low values 0.971 | locus YJL166W, strain qcr8, hits give low values 0.95 | [4] 0.925 | locus YKL160W, strain elf1, hits give low values 0.989 | locus YKR026C, strain gcn3, hits give low values 0.942 | locus YKR091W, strain srl3, hits give low values 0.96 | locus YLL001W, strain dnm1, hits give low values 0.954 | locus YLL026W, hits give low values 0.985 | locus YLL041C, strain sdh2, hits give low values 0.964 | locus YLR027C, strain aat2, hits give low values 0.98 | [5] 0.997 | locus YLR221C, strain rsa3, hits give low values 0.956 | locus YLR258W, strain gsy2, hits give low values 0.966 | locus YLR262C, strain YPT6 (second series), hits give low values 0.943 | locus YLR320W, strain mms22, hits give low values 0.937 | locus YLR342W, strain FKS1, hits give low values 0.981 | locus YLR357W, strain rsc2, hits give low values 0.888 | locus YLR370C, strain arc18, hits give low values 0.955 | locus YLR384C, strain iki3, hits give low values 0.971 | locus YML120C, strain ndi1, hits give low values 0.964 | locus YMR058W, strain fet3, hits give low values 0.981 | locus YMR125W, strain sto1, hits give low values 0.918 | locus YMR129W, hits give low values 0.961 | locus YMR205C, strain PFK2, hits give low values 0.955 | locus YMR231W, strain pep5, hits give low values 0.967 | locus YNL071W, strain lat1, hits give low values 0.958 | [6] 0.942 | locus YNL209W, strain ssb2, hits give low values 0.955 | locus YNL248C, strain rpa49, hits give low values 0.925 | locus YNL322C, strain KRE1 (second series), hits give low values 0.966 | locus YNR049C, strain mso1, hits give low values 0.948 | locus YOR001W, strain rrp6, hits give low values 0.938 | locus YOR070C, strain gyp1, hits give low values 0.98 | locus YOR080W, strain dia2, hits give low values 0.942 | locus YOR083W, strain WHI5, hits give low values 0.946 | locus YOR106W, strain vam3, hits give low values 0.983 | [7] 1 | locus YOR265W, strain rbl2, hits give low values 0.978 | locus YOR270C, strain vph1, hits give low values 0.931 | locus YOR290C, strain snf2, hits give low values 0.989 | locus YPL051W, strain arl3, hits give low values 0.989 | locus YPL078C, strain atp4, hits give low values 0.991 | locus YPL106C, strain sse1, hits give low values 0.956 | locus YPL240C, strain hsp82, hits give low values 0.976 | [8] 1.01

— PubChem BioAssay AID1159580 (chemical genetic matrix, 2015)
